PubChem BioAssay (EPA / NIEHS)
Active and inactive are the calls of the source. The calls were made as follows: active = hit-call score of the fitted dose curve at least 0.9, where 1 is the maximum; inactive = score below 0.9.

Target: Estrogen receptor (Homo sapiens) (UniProt P03372)
Experiment: OT_ERa_GFPERaERE_0480: Odyssey Thera (OT) 8-hour HeLa Transcription Induction Assay for Estrogen Receptor (AID 2283381)
Protocol: OT_ERa_GFPERaERE_0480 is a cell-based, single-readout assay that uses HeLa, a human cervix cell line, with measurements taken at 8 hours after chemical dosing in a 384-well plate.OT_ERa_GFPERaERE_0480 is one of one assay component(s) measured or calculated from the OT_ERa_GFPERaERE_0480 assay. It is designed to make measurements of fluorescent protein induction, a form of inducible reporter, as detected with optical microscopy: fluorescence microscopy signals by Microscopy technology.Data from the assay component OT_ERa_GFPERaERE_0480 was analyzed into 1 assay endpoint. This assay endpoint, OT_ERa_EREGFP_0480, was analyzed in the positive analysis fitting direction relative to DMSO as the negative control and baseline of activity. Using a type of inducible reporter, measures of receptor for gain-of-signal activity can be used to understand the reporter gene at the pathway-level as they relate to the gene ESR1. Furthermore, this assay endpoint can be referred to as a primary readout, because the performed assay has only produced 1 assay endpoint. To generalize the intended target to other relatable targets, this assay endpoint is annotated to the nuclear receptor intended target family, where the subfamily is steroidal.
All assay endpoints are quantified using high content image analysis algorithms.

Estrogen receptor (Homo sapiens), sequence (P03372 whole entry, looked up): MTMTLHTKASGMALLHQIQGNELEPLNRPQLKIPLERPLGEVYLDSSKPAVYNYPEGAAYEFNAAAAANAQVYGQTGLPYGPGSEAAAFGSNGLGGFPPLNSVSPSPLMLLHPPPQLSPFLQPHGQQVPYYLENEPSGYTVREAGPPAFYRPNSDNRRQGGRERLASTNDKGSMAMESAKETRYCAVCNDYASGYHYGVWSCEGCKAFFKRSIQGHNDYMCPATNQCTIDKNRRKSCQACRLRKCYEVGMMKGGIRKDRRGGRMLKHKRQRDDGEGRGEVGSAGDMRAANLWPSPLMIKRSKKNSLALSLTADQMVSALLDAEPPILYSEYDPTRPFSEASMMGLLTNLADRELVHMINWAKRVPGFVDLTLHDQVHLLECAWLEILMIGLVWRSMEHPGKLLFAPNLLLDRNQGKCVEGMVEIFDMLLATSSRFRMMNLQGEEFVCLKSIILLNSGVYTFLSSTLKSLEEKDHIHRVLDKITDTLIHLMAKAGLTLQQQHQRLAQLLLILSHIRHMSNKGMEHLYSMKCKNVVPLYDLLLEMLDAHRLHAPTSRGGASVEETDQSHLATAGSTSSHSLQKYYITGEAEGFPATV

Compound	AC50	outcome
CC(O)CNCC(C)O (stereo not given)	29.8 µM (active)	
CCCCCCCCCCCCN1CCOCC1		inactive
CC(=O)OC(C)(C)C1CC=C(C)CC1 (stereo not given)		inactive
CCCCCCCCCCCCOCCOS(=O)(=O)O	10 µM (active)	
CCC(C)C1CCCCC1=O (stereo not given)		inactive
CCCCCCCCOC(C)=O		inactive
CCCCCCCCCOS(=O)(=O)O		inactive
O=S(=O)(O)c1cc(S(=O)(=O)O)c2c(N=Nc3ccccc3)c(O)ccc2c1		inactive
CCCO[Si](OCCC)(OCCC)OCCC		inactive
Cc1cccc(C)c1		inactive
COc1ccc2[nH]cc(CCNC(C)=O)c2c1		inactive
CCCCCC1C(=O)CCC1CC(=O)OC (stereo not given)		inactive
CCCC1CCC(=O)CC1		inactive
CCCC(O)C(CC)CO (stereo not given)		inactive
CC(=O)c1ccc2ccccc2c1		inactive
[O-]/[N+](=N\O)c1ccccc1		inactive
C1CCCNCC1		inactive
CC(C)(C)c1cccc(O)c1		inactive
CC(=O)C1=C(C)[C@@H]2C[C@@]3(C1)[C@H](C)CC[C@H]3C2(C)C		inactive
CCC(=O)OC(C)(C)C1CC=C(C)CC1 (stereo not given)		inactive

Compound	AC50	outcome
NC(=O)c1cccnc1		inactive
CC1COC(=O)O1 (stereo not given)		inactive
CCCCCCCCCCO[C@@H]1O[C@H](CO)[C@@H](O)[C@H](O)[C@H]1O		inactive
CC(CCO)CC(C)(C)C (stereo not given)		inactive
CC12CCC(C1)C(C)(C)C2O (stereo not given)		inactive
CC1=CCC(=C(C)C)CC1		inactive
c1ccc(Cc2ccccc2)cc1		inactive
CC1=CCC(C(C)C)=CC1		inactive
CC(=O)Nc1cc(S(=O)(=O)O)cc2cc(S(=O)(=O)O)c(N=Nc3ccccc3)c(O)c12		inactive
COC(=O)C(C)Oc1ccc(Oc2ncc(C(F)(F)F)cc2Cl)cc1 (stereo not given)		inactive
OCC=Cc1ccccc1		inactive
C1=COCCC1		inactive
CC1=CCC(C(C)(C)O)CC1 (stereo not given)		inactive
CC(=O)CC(=O)N(C)C		inactive
C=CC(C)CCCC(C)(C)O (stereo not given)		inactive
Cc1cccc(O)c1		inactive
C=CCCCCCCCCC(=O)OCC		inactive
c1ccc2scnc2c1		inactive
CCCCCCCC(=O)N(C)C		inactive
FC(F)(F)c1ccc(Cl)c(Cl)c1		inactive
